TGFb inhibitor: TGF-b pathway inhibition. HepG2 CAGA-GFP TGF-b/SMAD3 reporter, GFP fluorescence, 18 h; TGF-beta stimulated, 500 pg/mL final. Potency, µM (top dose mostly 46.1 µM), inactives show at the highest dose activity, negative = inhibition, usual class: inhibitors. hit rate 1.2% among 410,000. AID 588855; note: potency is the fitted concentration of half-maximal effect; % is set by controls: 0 for no effect and ±100 for the full control effect; nearly all actives have a fitted effect of over 65% in size
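HEPG2 CAGA-GFP reporter cells (1000/well, DMEM with 1% FBS) received compounds, then recombinant TGF-beta at 500 pg/mL final for 18 hours at 37 degrees C. Per-cell GFP summed per well was normalised to unstimulated and stimulated DMSO controls before curve fitting.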
D3 ag: agonists of human D3 dopamine receptor. P35462. D3R DiscoveRx beta-arrestin cells, luminescence, 90 min. max activation, %. hit rate 0.58% among 410,000; in the data active = max activation above about 30%; note: 0% is about no effect
Target sequence (P35462 whole entry, looked up): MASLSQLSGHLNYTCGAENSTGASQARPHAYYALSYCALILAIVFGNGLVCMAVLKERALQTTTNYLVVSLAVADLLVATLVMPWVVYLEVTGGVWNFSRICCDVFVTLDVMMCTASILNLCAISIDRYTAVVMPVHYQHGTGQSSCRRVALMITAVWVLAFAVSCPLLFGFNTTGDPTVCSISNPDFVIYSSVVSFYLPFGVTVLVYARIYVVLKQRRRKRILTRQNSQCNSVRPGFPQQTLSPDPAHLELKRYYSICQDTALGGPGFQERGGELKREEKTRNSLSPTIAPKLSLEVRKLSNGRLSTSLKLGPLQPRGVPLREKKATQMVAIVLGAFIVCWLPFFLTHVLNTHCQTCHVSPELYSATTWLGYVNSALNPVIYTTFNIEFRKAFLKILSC
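Agonist-mode cell screen: cells plated at 1500/well and incubated overnight at 37 °C, then exposed to library compounds for 90 min at 37 °C. Detection reagent was added for 30–60 min at room temperature, and luminescence was read.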
ATXN2 expr inh: reduces ATXN2 reporter expression in HEK-293 cells; Potency, µM (top dose mostly 57 µM), inactives show at the top dose activity change, negative = inhibition, most hits filed as inhibitors; HEK-293 ATXN2-luciferase reporter, luminescence, 24 h; hit rate 0.72% among 360,000; note: potency is the fitted concentration of half-maximal effect; % is set by controls: 0 for no effect and ±100 for the full control effect; nearly all actives have a fitted effect of over 55% in size
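qHTS (up to 57 uM final) was run with 24 h compound exposure of reporter cells at 37 °C. Each well was multiplexed: SteadyGlo luminescence measured ATXN2-luciferase expression after a fluorogenic Gly-Phe-AFC viability readout (25 uM final).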
HepG2 viability: kills HepG2 cells in TGF-b inhibitor counter-screen; hit rate 0.76% among 410,000; Potency, µM (highest dose often 46.1 µM), without a hit: top-dose activity change, negative = cytotoxicity, actives largely listed as cytotoxic; HepG2 CAGA-GFP viability, ATP luminescence, 18 h; note: potency is the fitted concentration of half-maximal effect
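HepG2 CAGA-GFP cells (1000/well, DMEM with 1% FBS) received compound, then TGF-beta at 500 pg/mL final, and were incubated 18 hours at 37 degrees C. Viability was read by CellTiter-Glo luminescence. Media-only wells were set as complete cell-killing and DMSO as no toxicity.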
DRD3 antagonist: blocks the human D3 dopamine receptor | D3R cells, DiscoveRx beta-arrestin luminescence, antagonist mode; active compounds read low | max response, negative = inhibition, % | hit rate 2.5% among 360,000 | AID 652054; in the data active = max response below about -50%; inconclusive = no clear call, values can overlap the other calls; note: % is set by controls: 0 for no effect and ±100 for the full control effect
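Cells expressing the human receptor were seeded at 1500 cells/well, incubated overnight at 37 degrees C in 5% CO2, then exposed to library compounds with dopamine controls for 90 minutes at 37 degrees C before luminescent detection.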
S2 tox: viability counter-screen for ATXN expression inhibitors; S2 cells (HEK-293 line with an ATXN2-luciferase reporter) viability, CellTiter-Fluor protease fluorescence, 24 h; Potency, µM (highest dose often 56.7 µM), actives largely listed as cytotoxic; hit rate 0.49% among 400,000; AID 651635; note: potency is the fitted concentration of half-maximal effect; nearly all actives have a fitted effect of over 40% in size
* hit, by the source's call; i = inactive; ? = inconclusive; · = no result given; ! = a repeat was not active; [ ] = another dose, or the depositor's remark. Only some compounds are listed: those with a hit (about 4.7% of all), similar ones and a draw of the others. Unless noted, calls come from the whole dose curve; as a rule, active = well fitted curve in the direction sought with a large enough effect; inconclusive = small, poorly fitted or top-dose-only effect, or another doubt; inactive = no such curve, though single readings can be large; an effect the other way counts as inactive or inconclusive.

SMILES	TGFb inhibitor	D3 ag	ATXN2 expr inh	HepG2 viability	DRD3 antagonist	S2 tox
CCC(=O)N1CCN(c2ccc(Cl)cc2NC(=O)Cc2ccc(Cl)cc2)CC1	-19%	-6	?	0%	-3	?
O=C(Oc1c(-c2ccccc2)c(=O)n2c3c(cccc13)CC2)c1ccc(Cl)cc1	-3%	13	-7%	-27%	34	i
c1coc(Cn2nnnc2CN2CCN(C3CCCC3)CC2)c1	-3%	-3	-2%	5%	-69*	i
C=C1NN(C)C(=O)N1c1ccc(OC)cc1	-2%	·	·	-2%	·	·
CN(Cc1ccccc1)C(=O)CC(c1ccccc1)c1cc(Cl)ccc1O (stereo unspecified)	16µM*	-3	-36%	-100%	-13	i
CN(C)CCCNc1nc2cc(-c3cccc(C(F)(F)F)c3)sc2c(=O)n1C	?	-16	20µM*	-93%	-1	32µM*
CCOC(=O)c1ccc(N2C(=O)c3n[nH]c(C)c3C2c2ccc(OCC)cc2)cc1 (stereo unspecified)	11µM*	-12	?	-117%	·	?
Cc1cc(OC(C)C(=O)NC2CCN(Cc3ccccc3)CC2)c2c(C)cc(=O)oc2c1 (stereo unspecified)	3%	-18	1%	-3%	-62*	i
CCOc1ccc(N(CC)S(=O)(=O)N2CCCC(C(=O)Nc3cc(Cl)ccc3OC)C2)cc1 (stereo unspecified)	?	-9	·	-24%	·	·
Cc1ccc(-n2cc(CN3CCN(c4ccccn4)CC3)c(-c3ccc(F)cc3)n2)cc1	?	-21	-12%	-11%	-62*	i
O=C(NC1CCN(Cc2ccc3ccccc3c2)CC1)c1ccccc1	0%	-19	?	0%	-74*	i
Oc1ccccc1C1C=C(c2ccc3c(c2)OCO3)NC(c2ccc(F)c(Br)c2)N1 (stereo unspecified)	?	·	·	-59%	·	·
Cc1ccc(CNCCCSc2nc(C)cc(C)n2)cc1	1%	-26	-10%	-28%	-92*	i
CN(Cc1ccccc1)C(=O)c1ccc(Nc2nc(C(N)Cc3ccccc3)cs2)nc1 (stereo unspecified)	?	0	14µM*	16µM*	-3	16µM*
Cc1ccc(-c2nc3cccnc3o2)cc1NC(=O)COc1ccc(C(C)(C)C)cc1	?	79*	?	-23%	103	?
Cc1ccc(-n2ncc(C(=O)NCCN3CCc4ccccc4C3)c2C2CCN(C(=O)OC(C)(C)C)CC2)cc1	?	-27	·	-100%	·	·
CCOc1ccc(-n2c(=O)c3c4c(sc3n(CC(=O)NC(C)CC)c2=O)CCCC4)cc1 (stereo unspecified)	0%	-2	-4%	1%	·	i
COc1ccccc1CNC(=O)C1CCCN(S(=O)(=O)c2ccc3c(c2)CCCN3C(C)=O)C1 (stereo unspecified)	-22%	-7	-23%	-19%	·	i
CCc1nc2c(OCCn3cccc3)cccn2c1N(C=O)Cc1ccc(OC)cc1	?	-6	5%	-29%	-11	i
Cc1ccc(C(=O)Nc2ccc(C(=O)O)cc2)cc1S(=O)(=O)N1CCC(C)CC1	7%	1	3%	7%	·	i
COc1ccc(CNC(=O)c2ccc3[nH]c(C)c(C)c3c2)c(OC)c1	-8%	14	·	-26%	·	·
C(C#CCCCCCCCCC[n+]1ccccc1)#CCCCCCCCCC[n+]1ccccc1	11µM*	0	7.1µM*!	-163%	-5	13µM*
CCOC(=O)N1CCc2c(sc3c2c(=O)n(-c2ccc(F)cc2)c(=O)n3CC(=O)c2ccc(Cl)cc2)C1	-3%	8	·	2%	·	·
COc1cccc(NC(=O)CSc2nc3ccccc3cc2Cc2ccccc2)c1	-4%	1	3%	0%	-52*	i
O=C(C=Cc1ccccc1F)c1ccccc1	11µM*	0	?	-57%	-26	·
SMILES	TGFb inhibitor	D3 ag	ATXN2 expr inh	HepG2 viability	DRD3 antagonist	S2 tox
Nc1c(Cl)cc(C2=NCCn3c2c2ccc([N+](=O)[O-])cc2[n+]3[O-])cc1Cl	11µM*	-5	?	-35%	-10	?
CCCC1=C(C(=O)OCC)C(c2ccco2)C(C#N)=C(N)O1 (stereo unspecified)	-24%	48*	-6%	-21%	1	i
CC1(c2ccccc2)NC(=O)N(CC(=O)Nc2ccc3c(c2)OCO3)C1=O (stereo unspecified)	0%	-2	5%	1%	0	i
Cc1cccc(Cn2c(=O)n(CC3CCC(C(=O)N4CCOCC4)CC3)c(=O)c3sccc32)c1 (stereo unspecified)	?	-3	14%	-31%	·	i
Cc1ccccc1CN1CCN(CCCc2ccccc2)C(CCO)C1 (stereo unspecified)	11%	-23	-25%	-27%	-78*	i
Cc1ccc2c(/C=C/c3ccc(N(C)C)cc3)c(C)cnc2c1	?	·	·	-39%	·	·
CN(C(=O)c1ccc(OC2CCN(CCc3ccccc3)CC2)cc1)C1CCOCC1	0%	-21	·	-8%	-83*	?
CN(Cc1ccccc1F)c1nc(-c2cccnc2)nc2ccccc12	-18%	24	-16%	-2%	4	i
CC(=O)N1/C(=C/c2ccc(N(C)C)cc2)C(=O)c2ccccc21	15%	-12	2%[11.3 µM]	-47%	-51*	?
C[C@H](CO)N1C[C@H](C)[C@@H](CN(C)Cc2ccc(-c3ccccc3)cc2)Oc2c(NS(=O)(=O)c3cn(C)cn3)cccc2C1=O	3.2µM*	-10	2%	3%	9	i
N#Cc1ccc2c(=O)n(-c3ccccc3)sc2c1	-34%	-8	-35%	-57%	?	10µM*
CN1CCN(C(=S)c2ccc(Cl)cc2)CC1	1%	0	0%	2%	-87*	i
COc1ccc(-c2ccc(NS(=O)(=O)c3ccc(C(C)=O)cc3)cc2)nn1	-25%	1	6%	-29%	·	i
COc1cc(/C=N/n2c(-c3cc(C)[nH]n3)n[nH]c2=S)cc(OC)c1OC	-18%	-8	2%	-7%	-51*	i
CCOc1ccc(CCNC(=O)CCc2cn(Cc3ccc(F)cc3)c3ccccc23)cc1	?	-20	·	-22%	·	·
COc1ccc(C(=O)CSc2nc(C)cc(=O)[nH]2)cc1	-19%	1	8%	-5%	11	i
CCc1ccc(NC(=O)N(Cc2c[nH]c3ccccc23)C2CCCCC2)cc1	-16%	6	67%	-15%	·	i
COc1ccc(Cc2nnc(Nc3ccc(C)cc3C)[nH]c2=O)cc1	3%	-2	-6%	3%	-61*	i
CCOC(=O)C(NC(=O)NCc1ccccc1)(OCC)C(F)(F)F (stereo unspecified)	-11%	-2	-8%	-1%	0	i
CC1C(=O)N(Cc2cn(Cc3ccco3)nn2)CCS(=O)(=O)N1Cc1ccc(-c2ccc(F)cc2Cl)cc1 (stereo unspecified)	?	5	?	-10%	-13	?
CC1=C(C(=O)Nc2cccnc2)C(c2ccccc2)n2nc(-c3ccc(O)cc3)nc2N1 (stereo unspecified)	?	-2	7%	-3%	·	i
O=c1c2ccccc2sn1-c1cccc(Cl)c1	?	-6	-25%	-65%	?	25µM*

Screening data deposited in PubChem by National Center for Advancing Translational Sciences (NCATS).
